Assay [1] addresses T1, Inhibitor of nuclear factor kappa-B kinase subunit epsilon (Homo sapiens) (UniProt Q14164).
T1 sequence (whole entry): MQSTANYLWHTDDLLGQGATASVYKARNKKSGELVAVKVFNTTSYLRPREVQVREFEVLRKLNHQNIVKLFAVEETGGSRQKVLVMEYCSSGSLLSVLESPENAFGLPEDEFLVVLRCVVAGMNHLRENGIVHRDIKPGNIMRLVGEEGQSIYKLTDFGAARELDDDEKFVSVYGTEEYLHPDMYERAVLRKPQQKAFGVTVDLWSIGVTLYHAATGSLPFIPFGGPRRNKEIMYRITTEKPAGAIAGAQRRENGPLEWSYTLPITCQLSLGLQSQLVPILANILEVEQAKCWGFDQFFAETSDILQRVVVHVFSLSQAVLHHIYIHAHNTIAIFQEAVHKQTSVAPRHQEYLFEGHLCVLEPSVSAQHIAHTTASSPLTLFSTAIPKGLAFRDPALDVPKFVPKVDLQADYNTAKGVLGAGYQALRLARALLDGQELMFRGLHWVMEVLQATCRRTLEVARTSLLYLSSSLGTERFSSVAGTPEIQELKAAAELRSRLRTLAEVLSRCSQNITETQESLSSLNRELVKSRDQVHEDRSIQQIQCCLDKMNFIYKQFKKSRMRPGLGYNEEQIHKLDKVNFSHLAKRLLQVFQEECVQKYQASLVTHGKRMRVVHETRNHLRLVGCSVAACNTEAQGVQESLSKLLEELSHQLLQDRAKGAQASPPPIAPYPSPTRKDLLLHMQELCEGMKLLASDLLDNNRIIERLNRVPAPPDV
As to conditions: at 1 µM.

Assay [2] deals with T2, Serine/threonine-protein kinase Nek1 (Homo sapiens) (UniProt Q96PY6).
T2 sequence (whole entry): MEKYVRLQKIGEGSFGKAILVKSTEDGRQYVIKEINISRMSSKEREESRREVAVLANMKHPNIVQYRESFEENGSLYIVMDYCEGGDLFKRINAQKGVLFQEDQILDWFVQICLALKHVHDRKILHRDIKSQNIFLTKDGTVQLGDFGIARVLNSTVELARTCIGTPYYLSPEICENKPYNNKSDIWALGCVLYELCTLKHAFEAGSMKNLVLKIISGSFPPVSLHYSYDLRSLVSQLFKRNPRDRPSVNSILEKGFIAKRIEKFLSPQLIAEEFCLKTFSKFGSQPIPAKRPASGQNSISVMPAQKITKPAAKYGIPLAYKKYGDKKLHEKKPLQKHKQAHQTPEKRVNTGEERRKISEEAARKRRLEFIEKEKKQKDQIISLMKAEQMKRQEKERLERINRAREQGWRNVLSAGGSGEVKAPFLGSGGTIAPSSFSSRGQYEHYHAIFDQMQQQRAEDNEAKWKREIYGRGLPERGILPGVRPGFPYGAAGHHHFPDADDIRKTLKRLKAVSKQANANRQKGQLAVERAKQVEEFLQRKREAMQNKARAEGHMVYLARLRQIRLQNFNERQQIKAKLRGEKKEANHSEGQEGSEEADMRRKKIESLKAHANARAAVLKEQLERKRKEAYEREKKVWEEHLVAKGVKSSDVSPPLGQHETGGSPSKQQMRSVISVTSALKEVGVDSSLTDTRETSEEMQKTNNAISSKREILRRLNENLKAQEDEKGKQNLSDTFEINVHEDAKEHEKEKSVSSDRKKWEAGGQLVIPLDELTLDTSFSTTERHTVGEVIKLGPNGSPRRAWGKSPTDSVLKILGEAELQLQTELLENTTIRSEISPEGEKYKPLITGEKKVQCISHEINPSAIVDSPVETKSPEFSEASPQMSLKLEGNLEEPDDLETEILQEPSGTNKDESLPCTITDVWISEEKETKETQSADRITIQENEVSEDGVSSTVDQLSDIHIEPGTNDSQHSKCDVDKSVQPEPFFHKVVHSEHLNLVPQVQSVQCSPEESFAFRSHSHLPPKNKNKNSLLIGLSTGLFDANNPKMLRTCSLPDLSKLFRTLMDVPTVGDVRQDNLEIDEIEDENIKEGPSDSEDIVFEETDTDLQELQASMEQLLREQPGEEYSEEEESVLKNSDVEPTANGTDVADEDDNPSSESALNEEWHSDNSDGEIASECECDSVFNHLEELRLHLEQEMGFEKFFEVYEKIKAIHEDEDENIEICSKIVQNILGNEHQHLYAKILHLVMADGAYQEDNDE
As to conditions: at 0.1 µM.

In assay [3] the target is T2, Serine/threonine-protein kinase Nek1 (Homo sapiens). As to conditions: at 1 µM.
Assay [4] concerns the target T3, Serine/threonine-protein kinase Nek2 (Homo sapiens) (UniProt P51955).
T3 sequence (whole entry): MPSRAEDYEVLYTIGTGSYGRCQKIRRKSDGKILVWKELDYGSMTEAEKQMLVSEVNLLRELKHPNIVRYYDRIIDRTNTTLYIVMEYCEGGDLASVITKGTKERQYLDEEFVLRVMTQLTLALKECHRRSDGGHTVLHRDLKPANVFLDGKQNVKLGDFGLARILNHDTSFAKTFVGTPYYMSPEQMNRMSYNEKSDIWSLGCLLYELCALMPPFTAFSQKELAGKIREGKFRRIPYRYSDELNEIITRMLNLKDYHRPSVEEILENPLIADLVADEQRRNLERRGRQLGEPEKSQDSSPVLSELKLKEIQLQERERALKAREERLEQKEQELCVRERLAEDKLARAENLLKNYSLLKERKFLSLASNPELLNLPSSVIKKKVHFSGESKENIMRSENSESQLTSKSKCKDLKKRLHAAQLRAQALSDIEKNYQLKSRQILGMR
The conditions noted are these: at 0.1 µM.

For assay [5], the target named is T3, Serine/threonine-protein kinase Nek2 (Homo sapiens). The conditions noted are these: at 1 µM.
Assay [6] concerns the target Serine/threonine-protein kinase Nek6 (Homo sapiens) (UniProt Q9HC98). The conditions noted are these: at 0.1 µM.
The target is the same in assay [7]. As to conditions: at 1 µM.
Assay [8] concerns the target Serine/threonine-protein kinase Nek7 (Homo sapiens) (UniProt Q8TDX7). The conditions noted are these: at 0.1 µM.
Assay [9] shares this target. As to conditions: at 1 µM.
In assay [10] the target is T4, Serine/threonine-protein kinase Nek9 (Homo sapiens) (UniProt Q8TD19).
T4 sequence (whole entry): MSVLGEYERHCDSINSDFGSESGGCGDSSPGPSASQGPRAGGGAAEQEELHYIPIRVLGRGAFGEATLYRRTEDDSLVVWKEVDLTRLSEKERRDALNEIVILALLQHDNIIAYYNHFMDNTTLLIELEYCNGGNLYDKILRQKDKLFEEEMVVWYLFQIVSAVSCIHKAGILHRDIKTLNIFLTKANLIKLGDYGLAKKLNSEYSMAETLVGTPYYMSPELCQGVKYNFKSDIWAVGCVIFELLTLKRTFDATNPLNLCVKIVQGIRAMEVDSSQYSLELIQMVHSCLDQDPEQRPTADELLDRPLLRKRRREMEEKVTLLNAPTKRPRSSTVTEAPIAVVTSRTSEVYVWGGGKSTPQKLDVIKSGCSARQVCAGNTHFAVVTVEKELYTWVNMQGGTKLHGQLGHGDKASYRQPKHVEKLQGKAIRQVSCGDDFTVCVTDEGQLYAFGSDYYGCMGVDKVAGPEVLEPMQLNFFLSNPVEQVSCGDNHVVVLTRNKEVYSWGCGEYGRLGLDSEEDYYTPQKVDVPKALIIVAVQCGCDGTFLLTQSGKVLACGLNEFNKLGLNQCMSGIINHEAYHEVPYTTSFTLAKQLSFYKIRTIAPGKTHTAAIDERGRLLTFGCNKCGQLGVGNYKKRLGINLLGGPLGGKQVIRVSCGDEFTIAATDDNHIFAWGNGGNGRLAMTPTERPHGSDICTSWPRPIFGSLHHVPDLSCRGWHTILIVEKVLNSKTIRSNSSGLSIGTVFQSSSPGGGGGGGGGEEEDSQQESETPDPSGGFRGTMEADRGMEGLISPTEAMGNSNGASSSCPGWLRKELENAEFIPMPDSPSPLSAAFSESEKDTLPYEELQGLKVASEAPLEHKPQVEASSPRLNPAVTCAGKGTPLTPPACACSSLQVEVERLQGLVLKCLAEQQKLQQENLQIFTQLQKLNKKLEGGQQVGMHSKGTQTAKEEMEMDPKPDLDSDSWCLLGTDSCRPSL
The conditions noted are these: at 0.1 µM.

Assay [11] deals with T4, Serine/threonine-protein kinase Nek9 (Homo sapiens). The conditions noted are these: at 1 µM.
Assay [12] deals with Serine/threonine-protein kinase PLK1 (Homo sapiens) (UniProt P53350). The conditions noted are these: at 0.1 µM.
Chain of Serine/threonine-protein kinase PLK1 (Homo sapiens) (P53350 whole entry): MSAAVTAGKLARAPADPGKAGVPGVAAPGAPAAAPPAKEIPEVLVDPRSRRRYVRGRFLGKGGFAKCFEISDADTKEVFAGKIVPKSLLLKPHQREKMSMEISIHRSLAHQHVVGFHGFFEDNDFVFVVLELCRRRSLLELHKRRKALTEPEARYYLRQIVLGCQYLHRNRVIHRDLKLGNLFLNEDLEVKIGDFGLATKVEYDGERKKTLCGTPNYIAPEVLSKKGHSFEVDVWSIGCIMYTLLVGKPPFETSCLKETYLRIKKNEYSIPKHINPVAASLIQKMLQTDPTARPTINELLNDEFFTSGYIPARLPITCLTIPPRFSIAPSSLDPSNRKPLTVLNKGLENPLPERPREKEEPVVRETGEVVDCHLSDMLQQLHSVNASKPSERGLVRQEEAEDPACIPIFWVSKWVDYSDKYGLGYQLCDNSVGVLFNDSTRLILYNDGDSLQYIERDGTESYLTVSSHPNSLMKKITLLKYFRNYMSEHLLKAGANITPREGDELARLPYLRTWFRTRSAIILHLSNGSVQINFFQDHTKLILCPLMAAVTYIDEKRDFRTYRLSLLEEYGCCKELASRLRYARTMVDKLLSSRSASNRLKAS
Assay [13] shares this target. As to conditions: at 1 µM.
Assay [14] concerns the target T5, Dual specificity protein kinase TTK (Homo sapiens) (UniProt P33981).
T5 sequence (whole entry): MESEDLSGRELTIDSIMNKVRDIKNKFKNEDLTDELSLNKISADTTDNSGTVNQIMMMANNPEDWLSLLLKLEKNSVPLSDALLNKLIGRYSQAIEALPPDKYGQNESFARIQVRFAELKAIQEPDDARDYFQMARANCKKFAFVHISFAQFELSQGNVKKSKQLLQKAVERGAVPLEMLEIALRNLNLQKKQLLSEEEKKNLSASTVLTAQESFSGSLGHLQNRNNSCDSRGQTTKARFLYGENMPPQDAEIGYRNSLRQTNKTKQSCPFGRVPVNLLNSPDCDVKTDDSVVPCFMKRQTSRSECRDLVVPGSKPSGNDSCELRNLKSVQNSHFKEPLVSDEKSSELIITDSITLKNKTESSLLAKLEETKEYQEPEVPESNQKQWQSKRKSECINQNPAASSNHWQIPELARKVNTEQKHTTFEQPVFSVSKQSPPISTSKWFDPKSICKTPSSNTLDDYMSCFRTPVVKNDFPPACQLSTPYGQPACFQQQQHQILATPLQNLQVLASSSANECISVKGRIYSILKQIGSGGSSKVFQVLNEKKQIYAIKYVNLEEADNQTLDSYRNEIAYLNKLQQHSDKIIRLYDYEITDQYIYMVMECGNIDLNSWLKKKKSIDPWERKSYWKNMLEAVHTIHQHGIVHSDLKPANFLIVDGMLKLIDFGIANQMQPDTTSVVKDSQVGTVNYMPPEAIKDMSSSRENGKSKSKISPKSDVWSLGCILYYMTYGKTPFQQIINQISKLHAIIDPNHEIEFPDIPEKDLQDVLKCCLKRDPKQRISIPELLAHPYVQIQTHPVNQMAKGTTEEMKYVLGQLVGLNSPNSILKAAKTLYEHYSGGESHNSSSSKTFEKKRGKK
The conditions noted are these: at 0.1 µM.

The subject of assay [15] is T6, Receptor-type tyrosine-protein kinase FLT3 (Homo sapiens), P36888 [D835Y].
T6 sequence (whole entry): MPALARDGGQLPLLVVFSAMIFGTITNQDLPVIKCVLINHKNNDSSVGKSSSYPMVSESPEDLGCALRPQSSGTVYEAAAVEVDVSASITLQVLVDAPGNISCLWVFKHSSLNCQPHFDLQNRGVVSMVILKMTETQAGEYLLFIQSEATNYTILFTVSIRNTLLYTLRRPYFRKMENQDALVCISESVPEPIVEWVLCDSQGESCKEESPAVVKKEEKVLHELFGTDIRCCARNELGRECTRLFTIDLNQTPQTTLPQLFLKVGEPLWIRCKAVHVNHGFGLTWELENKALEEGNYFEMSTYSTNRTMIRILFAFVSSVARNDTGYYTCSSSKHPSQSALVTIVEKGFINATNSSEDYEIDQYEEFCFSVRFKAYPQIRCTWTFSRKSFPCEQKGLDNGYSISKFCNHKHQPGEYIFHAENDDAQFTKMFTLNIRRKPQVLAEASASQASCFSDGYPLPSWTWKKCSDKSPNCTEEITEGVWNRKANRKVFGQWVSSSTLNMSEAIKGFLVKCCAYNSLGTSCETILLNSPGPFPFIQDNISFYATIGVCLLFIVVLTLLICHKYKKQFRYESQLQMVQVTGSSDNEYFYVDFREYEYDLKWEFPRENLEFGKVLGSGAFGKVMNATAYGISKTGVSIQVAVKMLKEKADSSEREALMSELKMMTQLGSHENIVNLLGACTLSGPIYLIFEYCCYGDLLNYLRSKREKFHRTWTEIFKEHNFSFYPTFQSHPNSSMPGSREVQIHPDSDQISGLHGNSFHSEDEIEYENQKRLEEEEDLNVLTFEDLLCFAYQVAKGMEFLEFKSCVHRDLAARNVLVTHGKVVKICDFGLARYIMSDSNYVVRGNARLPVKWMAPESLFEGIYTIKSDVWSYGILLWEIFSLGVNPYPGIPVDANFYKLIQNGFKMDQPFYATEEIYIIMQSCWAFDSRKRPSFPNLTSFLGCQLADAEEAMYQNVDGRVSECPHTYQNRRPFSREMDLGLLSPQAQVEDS
As to conditions: at 1 µM.

Assay [16] concerns the target Vascular endothelial growth factor receptor 3 (Homo sapiens) (UniProt P35916). As to conditions: at 0.1 µM.
Assay [17] has the same target. The conditions noted are these: at 1 µM.
For assay [18], the target named is Macrophage colony-stimulating factor 1 receptor (Homo sapiens) (UniProt P07333). As to conditions: at 0.1 µM.
Chain of Macrophage colony-stimulating factor 1 receptor (Homo sapiens) (P07333 whole entry): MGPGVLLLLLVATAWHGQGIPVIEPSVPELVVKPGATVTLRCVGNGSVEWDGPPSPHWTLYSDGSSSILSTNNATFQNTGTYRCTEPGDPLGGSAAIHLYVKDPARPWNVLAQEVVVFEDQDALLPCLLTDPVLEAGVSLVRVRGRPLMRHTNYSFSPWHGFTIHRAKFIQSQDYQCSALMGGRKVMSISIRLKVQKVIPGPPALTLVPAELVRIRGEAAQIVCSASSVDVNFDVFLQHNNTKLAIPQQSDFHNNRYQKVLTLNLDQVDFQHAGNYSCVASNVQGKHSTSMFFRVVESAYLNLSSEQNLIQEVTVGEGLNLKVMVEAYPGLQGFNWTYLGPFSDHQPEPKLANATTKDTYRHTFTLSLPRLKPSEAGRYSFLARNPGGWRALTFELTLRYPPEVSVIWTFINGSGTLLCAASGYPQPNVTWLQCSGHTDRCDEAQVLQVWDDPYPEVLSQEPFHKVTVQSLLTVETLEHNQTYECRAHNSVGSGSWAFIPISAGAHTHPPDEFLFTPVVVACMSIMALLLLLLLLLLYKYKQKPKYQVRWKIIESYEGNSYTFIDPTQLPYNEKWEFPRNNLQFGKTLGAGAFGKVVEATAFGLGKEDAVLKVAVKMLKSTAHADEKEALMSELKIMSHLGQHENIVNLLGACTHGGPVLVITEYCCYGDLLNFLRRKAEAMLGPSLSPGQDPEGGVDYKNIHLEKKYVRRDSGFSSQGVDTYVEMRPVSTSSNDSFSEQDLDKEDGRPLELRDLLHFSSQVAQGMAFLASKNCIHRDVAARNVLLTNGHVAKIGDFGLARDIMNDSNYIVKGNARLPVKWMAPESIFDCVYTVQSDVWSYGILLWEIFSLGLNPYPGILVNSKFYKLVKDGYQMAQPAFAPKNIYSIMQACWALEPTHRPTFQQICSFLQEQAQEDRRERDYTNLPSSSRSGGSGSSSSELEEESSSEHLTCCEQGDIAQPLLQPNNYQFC
Assay [19] shares this target. The conditions noted are these: at 1 µM.
For assay [20], the target named is Tyrosine-protein kinase Fyn (Homo sapiens) (UniProt P06241). As to conditions: at 0.1 µM.
Chain of Tyrosine-protein kinase Fyn (Homo sapiens) (P06241 2-537 limits assumed): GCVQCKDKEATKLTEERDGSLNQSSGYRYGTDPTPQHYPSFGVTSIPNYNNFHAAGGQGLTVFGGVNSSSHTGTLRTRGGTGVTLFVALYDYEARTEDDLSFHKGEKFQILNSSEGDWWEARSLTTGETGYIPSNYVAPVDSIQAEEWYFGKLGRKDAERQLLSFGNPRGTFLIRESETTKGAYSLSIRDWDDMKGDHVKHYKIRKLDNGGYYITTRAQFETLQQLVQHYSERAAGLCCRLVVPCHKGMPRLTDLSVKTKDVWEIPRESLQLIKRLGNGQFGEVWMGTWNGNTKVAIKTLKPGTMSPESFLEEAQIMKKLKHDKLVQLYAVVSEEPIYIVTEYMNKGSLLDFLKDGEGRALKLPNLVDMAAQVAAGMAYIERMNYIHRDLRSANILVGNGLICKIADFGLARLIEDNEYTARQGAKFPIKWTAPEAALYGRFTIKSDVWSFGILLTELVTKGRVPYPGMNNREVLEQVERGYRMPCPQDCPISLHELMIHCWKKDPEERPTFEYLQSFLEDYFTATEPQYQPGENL

Usually inhibition stands for the relative decrease from the control value, in per cent.

Chain of Vascular endothelial growth factor receptor 3 (Homo sapiens) (P35916 whole entry): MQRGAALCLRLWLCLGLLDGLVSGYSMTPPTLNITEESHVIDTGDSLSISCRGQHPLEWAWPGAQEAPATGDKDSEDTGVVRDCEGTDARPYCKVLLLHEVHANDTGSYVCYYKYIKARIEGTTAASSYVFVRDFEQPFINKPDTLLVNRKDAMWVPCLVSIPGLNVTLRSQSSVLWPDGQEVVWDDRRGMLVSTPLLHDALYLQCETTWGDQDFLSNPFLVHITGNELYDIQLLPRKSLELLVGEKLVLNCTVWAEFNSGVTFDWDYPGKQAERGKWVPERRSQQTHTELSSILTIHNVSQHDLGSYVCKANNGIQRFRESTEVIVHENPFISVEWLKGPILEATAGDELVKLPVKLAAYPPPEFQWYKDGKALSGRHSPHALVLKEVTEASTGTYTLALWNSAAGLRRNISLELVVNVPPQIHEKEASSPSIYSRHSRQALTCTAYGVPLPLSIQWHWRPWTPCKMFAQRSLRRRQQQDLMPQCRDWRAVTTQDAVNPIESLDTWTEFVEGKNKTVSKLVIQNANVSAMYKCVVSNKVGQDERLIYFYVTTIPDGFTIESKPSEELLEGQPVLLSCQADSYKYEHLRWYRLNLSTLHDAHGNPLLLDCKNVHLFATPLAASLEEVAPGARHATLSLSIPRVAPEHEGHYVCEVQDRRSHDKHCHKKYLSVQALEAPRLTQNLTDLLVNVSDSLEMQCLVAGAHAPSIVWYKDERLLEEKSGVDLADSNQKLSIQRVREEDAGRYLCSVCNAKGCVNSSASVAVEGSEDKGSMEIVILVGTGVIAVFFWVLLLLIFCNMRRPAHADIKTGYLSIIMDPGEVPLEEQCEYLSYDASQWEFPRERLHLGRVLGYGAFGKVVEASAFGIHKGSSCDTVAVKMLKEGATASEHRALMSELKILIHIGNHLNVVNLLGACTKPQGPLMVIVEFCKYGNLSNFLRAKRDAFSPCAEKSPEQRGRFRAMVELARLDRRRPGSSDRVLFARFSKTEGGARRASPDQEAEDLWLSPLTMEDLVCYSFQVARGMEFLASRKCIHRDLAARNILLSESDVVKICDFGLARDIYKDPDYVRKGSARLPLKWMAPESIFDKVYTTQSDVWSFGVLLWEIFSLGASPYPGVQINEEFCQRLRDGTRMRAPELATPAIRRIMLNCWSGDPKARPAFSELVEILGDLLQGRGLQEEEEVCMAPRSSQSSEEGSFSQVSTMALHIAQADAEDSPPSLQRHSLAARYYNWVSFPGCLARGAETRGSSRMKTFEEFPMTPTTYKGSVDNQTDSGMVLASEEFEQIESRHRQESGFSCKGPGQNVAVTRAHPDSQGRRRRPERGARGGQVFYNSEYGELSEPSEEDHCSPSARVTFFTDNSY
Chain of Serine/threonine-protein kinase Nek7 (Homo sapiens) (Q8TDX7 whole entry, looked up): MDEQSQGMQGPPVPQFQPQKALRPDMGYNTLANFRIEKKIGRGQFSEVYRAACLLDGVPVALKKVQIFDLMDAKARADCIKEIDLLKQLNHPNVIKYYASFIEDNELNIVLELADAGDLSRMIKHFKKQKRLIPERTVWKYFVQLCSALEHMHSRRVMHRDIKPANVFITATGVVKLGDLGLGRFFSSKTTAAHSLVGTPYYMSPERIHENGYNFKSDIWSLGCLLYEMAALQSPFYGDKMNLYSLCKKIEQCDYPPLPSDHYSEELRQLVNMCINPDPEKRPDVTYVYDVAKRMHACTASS
Chain of Serine/threonine-protein kinase Nek6 (Homo sapiens) (Q9HC98 whole entry): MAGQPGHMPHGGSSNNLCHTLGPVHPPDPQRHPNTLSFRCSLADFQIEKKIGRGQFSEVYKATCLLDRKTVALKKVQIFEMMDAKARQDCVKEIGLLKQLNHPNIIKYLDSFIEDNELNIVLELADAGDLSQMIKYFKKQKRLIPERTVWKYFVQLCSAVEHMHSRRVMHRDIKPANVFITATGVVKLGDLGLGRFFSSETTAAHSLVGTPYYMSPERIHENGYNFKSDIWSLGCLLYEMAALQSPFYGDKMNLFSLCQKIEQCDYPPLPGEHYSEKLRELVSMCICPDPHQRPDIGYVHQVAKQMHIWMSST

`ON=C1CCc2cc(-c3nc(C4CCNCC4)[nH]c3-c3ccncc3)ccc21`: the inhibition was 2.68% in assay [1]; 0.37% in [2]; -0.17% in assay [3]; 0.86% in [4]; 1.18% in [5]; -0.82% in [6]. The inhibition in [7] is -3.55%; in assay [8] it was 2.03%; in [9], 0.72%; in assay [10], 4.01%; in [11], 1.01%; in [12] it was 1.85%. Besides, the inhibition was 0.96% in assay [13]; 3.99% in [14]; 2.96% in [15]; -0.02% in assay [16]; 0.4% in assay [17]; 2.19% in assay [18]. In addition, the inhibition was 0.63% in assay [19] and 2.09% in assay [20].
